Assay outcomes deposited in PubChem by National Center for Advancing Translational Sciences (NCATS).
In the library only some 7.3% were active in any assay of this set; here they are far more common.
FMDV inh = foot and mouth disease virus antiviral activity. FMDV antiviral cell-based qHTS. Potency, µM (titrated, usually from 57.9 µM), inactives show at the highest dose activity change, negative = inhibition, hits mostly inhibitors. 410,000 compounds, 1.2% hits. AID 1159524; calls by dose curve; tested in HEK293T cells; also: read-out not given here; potency is read from the fitted curve at half-maximal effect; nearly all actives have a fitted effect of over 45% in size
HCV inh = blocks hepatitis C virus; 340,000 compounds, 3.4% hits; Potency, µM (series often up to 41.8 µM), inactives show at the top dose activity change, negative = inhibition, actives largely listed as inhibitors; AID 651820; Huh7.5.1 HCVcc-Cre infection, luciferase reporter, 44 h; also: potency is read from the fitted curve at half-maximal effect
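Cells (1,000/well) were plated 4 h before compound, then infected with HCVcc-Cre virus (~0.5 moi). After 44 h further culture, infection was read as luciferase luminescence following a 15 min substrate incubation at room temperature.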
AmpC no deterg = AmpC beta-lactamase inhibition without detergent | P00811 | AmpC nitrocefin hydrolysis, absorbance 480 nm, 0.0001% Triton | Potency, µM (titrated, usually from 57.1 µM), for inactives: top-dose activity change, negative = inhibition, actives largely listed as inhibitors | 330,000 compounds, 0.52% hits | AID 485341;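 also: potency is read from the fitted curve at half-maximal effect; plate controls were no compound for no effect and no enzyme for full effect; nearly all actives have a fitted effect of over 20% in size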
Target sequence (P00811 whole entry, looked up): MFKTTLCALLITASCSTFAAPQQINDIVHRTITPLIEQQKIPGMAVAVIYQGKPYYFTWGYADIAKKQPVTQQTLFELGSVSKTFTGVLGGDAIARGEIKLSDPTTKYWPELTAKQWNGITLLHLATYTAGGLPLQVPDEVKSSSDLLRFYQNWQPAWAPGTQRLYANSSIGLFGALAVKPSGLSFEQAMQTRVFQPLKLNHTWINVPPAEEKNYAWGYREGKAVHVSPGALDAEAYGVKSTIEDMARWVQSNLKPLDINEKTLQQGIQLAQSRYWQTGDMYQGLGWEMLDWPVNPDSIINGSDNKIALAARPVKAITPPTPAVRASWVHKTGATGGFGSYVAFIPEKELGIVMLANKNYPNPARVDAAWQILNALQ
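AmpC (5.3 nM in the dispensed reagent) in 20 mM phosphate pH 7.0 with 0.01% (detergent screen) or 0.0001% Triton X-100 was preincubated with compounds for 15 min at room temperature. Nitrocefin was then added from an 800 uM solution, and hydrolysis was followed at 480 nm.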
HCMV inh = blocks human cytomegalovirus replication. HFF cells, HCMV-luciferase reporter, 72 h; active compounds read low. 410,000 compounds, 4.5% hits. activity change, negative = inhibition, % at 57.5 µM. AID 1259415; in the data active = activity change below about -60%; inconclusive = no clear call, values can overlap the other calls; inactive = above about -39%
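After 16 h attachment at 37C, HFF cells received test compound and HCMV-luciferase (1 PFU/cell); reporter luminescence read 72 h later, data normalized against buffer-only and known inhibitor Salinomycin.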
AmpC detergent = blocks E. coli AmpC beta-lactamase in detergent assay; 370,000 compounds, 0.041% hits; P00811; Potency, µM (doses to about 114 µM), for inactives: top-dose activity change, negative = inhibition, actives largely listed as inhibitors; AmpC hydrolysis of nitrocefin, absorbance 480 nm, 0.01% Triton; AID 485294;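 also: potency is read from the fitted curve at half-maximal effect; 0% = no-compound wells and -100% = no-enzyme wells; nearly all actives have a fitted effect of over 25% in size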
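20 mM phosphate pH 7.0 + 0.01% (detergent screen) or 0.0001% Triton X-100; 5.3 nM AmpC reagent; cpd preinc 15 min RT; nitrocefin (800 uM stock) to start; A480 q20 s × 4 min; Activity was normalised to no-enzyme and no-compound control wells.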
* hit, by the source's call; ? = inconclusive; / = not tested or not shown; ! = not confirmed by another sample; [ ] = dose if it differs, or a comment. Unless noted, calls follow the shape of the dose curve; as a rule, active = well fitted curve in the direction sought with a large enough effect; inconclusive = small, poorly fitted or top-dose-only effect, or another doubt; inactive = no such curve, though single readings can be large; an effect the other way counts as inactive or inconclusive. Unless noted, % is scaled to controls: 0 for no effect and ±100 for the full control effect.

SMILES	FMDV inh	HCV inh	AmpC no deterg	HCMV inh	AmpC detergent
Cc1cc([N+](=O)[O-])ccc1-c1ccc(C2Nc3ccccc3C(=O)N2O)o1 (stereo not drawn)	-28.2%	11.2µM*	-57.4%	-98.9*	-7.2%
CC(C)(C)CNCc1ccccc1NC(=O)OC(C)(C)C	/	/	/	-13.3	/
CC12CCC(=O)C=C1CCC1C2CCC2(C)C(c3csc(N)n3)CCC12 (stereo not drawn)	12.6µM*	10µM*	/	-93.0*	/
Cc1nc2c(cnn2-c2ccccc2Cl)c(=O)n1-c1ccc(C(C)C)cc1	?	?	43.2%	-60.2*!	0.7%
COCCNC(=O)C1CCCN(C(=O)c2cncc(Br)c2)CC1 (stereo not drawn)	-10.9%	/	/	0.2	/
COC(=O)CSc1nnc(-c2ccc(OC)c(OC)c2)o1	-4.3%	1.6%	1.1%	0.7	0.0%
COc1ccccc1N1CCN(/N=C/c2ccc(Cl)c([N+](=O)[O-])c2)CC1	27.3%	-16.3%	-21.0%	-10.0	3.1%
S=C(NCCc1ccccc1)Nc1ccc(Cl)cc1	35.3%	?	-34.6%	-79.0*	?
Cc1ccccc1Cn1c(=O)n(Cc2ccc(Cl)cc2)c(=O)c2cccnc21	-20.3%	/	/	-1.6	-4.1%
CCc1cc2c(=O)n(Cc3ccco3)c(SCC(=O)NC3CCS(=O)(=O)C3)nc2s1 (stereo not drawn)	9.9%	-18.7%	-8.3%	8.1	-19.4%
COc1cc2cc(CCCOC(=O)c3ccc(F)cc3)oc(=O)c2cc1OC	-13.7%	-0.8%	39.7%	25.0	-0.6%
O=C(NCCn1cc(SCc2cccc(F)c2)c2ccccc21)c1cccc(C(F)(F)F)c1	?	/	/	-92.2*	14.3%
COCCc1ncc(CN2CCC(C(=O)Nc3cccc(-c4cscn4)c3)CC2)cn1	?	?	9.5%	-15.3	-9.9%
O=C(CN(c1ccccc1)S(=O)(=O)c1ccccc1)NCCSc1nc2ccccc2s1	22.4µM*	-4.9%	-27.4%	-20.5	-4.5%
CCn1cc(C(=O)NCCCOC(C)C)c(=O)c2cc(S(=O)(=O)N3CCC(C)CC3)ccc21	-1.7%	5.2%	68.7%	0.0	-16.0%
NNC(=O)c1cccc(Cn2cc(Br)c([N+](=O)[O-])n2)c1	-12.2%	2.7%	-45.9%	-12.4	-1.9%
CSc1nc(NCC(C)O)c2c3c(sc2n1)CN(C)CC3 (stereo not drawn)	-4.3%	-14.3%	-1.9%	-11.6	-0.2%
CCOC(=O)C1=C(CC)OC(N)=C(C#N)C1c1cccs1 (stereo not drawn)	/	3.5%	-20.6%	32.3	1.0%
O=[N+]([O-])c1ccc(Sc2cccc[n+]2[O-])c2nonc12	6.31µM*	10µM*	-25.5%	-106.2*	-10.2%
COc1ccc(CN2C[C@H](COCc3ccccc3)Oc3cccc(N4CCCC4)c3S2(=O)=O)cc1	/	/	/	-17.9	/
CC1CC(C)CN(Cc2nc(N)nc(Nc3ccc4ccccc4c3)n2)C1 (stereo not drawn)	-28.2%	12.6µM*	-7.1%	-2.7	1.1%
CN1CCN(C(=O)CN(C2CCCCC2)S(=O)(=O)c2ccc(Br)cc2)CC1	-5.1%	-4.8%	118.2%	32.3	?
O=C(NNC(=O)c1ccccc1C(=O)O)c1cc2ccccc2o1	-7.3%	7.4%	-23.8%	0.0	8.0%
O=C(O)CCCN1C(=O)C2C3CCC(C3)C2C1=O (stereo not drawn)	0.0%	/	/	-21.6	/
Cc1cc(SCC(=O)Nc2ccc(O)cc2)n2ncc(-c3ccccc3)c2n1	-24.3%	?	-36.9%	-10.1	4.8%
CC1=CC(C)(C)Nc2ccc(OC(=O)CN3C(=O)CCC3=O)cc21	/	11.2µM*	-18.6%	-94.1*	-10.8%
CCC(CC)C(=O)Nc1cccc(C(=O)Nc2ccc3c(c2)OCO3)c1	40.6%	7.94µM*	-42.2%	-37.8	-1.9%
